Assay outcomes (PubChem)
This is a sample that favours compounds with a hit; in the whole collection about 4.9% have one here.
Platelet DG rel – inhibitors of platelet dense granule secretion, primary screen, cell-based, MLPCN, human platelets; AID 1663, 2009; inhibition, %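 (compounds screened at 7.5 µM in platelet-rich plasma)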; 0.22% of 300,000 active; human platelet-rich plasma, SFLLRN dense granule ATP release, luminescence;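 active = mean replicate score, as percent of positive control, at or above 50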
HSF1 inhib – HSF1 inhibitors in luciferase reporter cells, primary screen, cell-based, NIH3T3, luminescence; NIH3T3-HGL HSE-luciferase, MG132-induced, luminescence 8 h; hits give low values; activity change, negative = inhibition, % at 7.5 µM (by protocol); 0.77% of 300,000 active; AID 2098, 2009;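 active = more than half of replicate wells show activity change below -50%, luminescence cut by over half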;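 note: luciferase reports HSF-1 transcriptional activity via heat shock element; 0% = median of DMSO wells and -100% = zero luminescence signal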
HSF-1 act – HSF-1 activators, primary screen, NIH3T3-HGL cells, MG132 stress, luminescence, single point | NIH3T3-HGL HSF-1 luciferase reporter, 8 h; 100% = twice DMSO control signal | 1.7% of 300,000 active | activation, % at 9 µM;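 active = mean replicate activation of at least 50% with a set share of replicates each reaching 50%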;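 note: 0% = median of the neutral control wells and 100% = twice that signal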
MPTP block – mitochondrial permeability transition pore inhibitors, primary screen, biochemical, isolated mouse mitochondria, absorbance. inhibition, % at 10 µM. 1.4% of 360,000 active. AID 602449, 2012. Ca2+ swelling absorbance, 30 min;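 active = inhibition of 50% or more, scaled per plate between neutral and stimulator controls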;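 note: 0% = DMSO wells given calcium and 100% = 1 mM EGTA wells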
dFosB activator – activators of delta FosB homodimer, primary screen, biochemical, fluorescence polarization, TAMRA-CDK5 oligo, single point. Protein FosB (Mus musculus), P13346. purified delta FosB; percent of positive-control signal above neutral wells. activation, % at 25 µM. 0.99% of 340,000 active;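 active = mean activation above about 17%, with every replicate also reaching it, limit read from the data, passing the limit was not always enough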
Target sequence (P13346 whole entry, looked up): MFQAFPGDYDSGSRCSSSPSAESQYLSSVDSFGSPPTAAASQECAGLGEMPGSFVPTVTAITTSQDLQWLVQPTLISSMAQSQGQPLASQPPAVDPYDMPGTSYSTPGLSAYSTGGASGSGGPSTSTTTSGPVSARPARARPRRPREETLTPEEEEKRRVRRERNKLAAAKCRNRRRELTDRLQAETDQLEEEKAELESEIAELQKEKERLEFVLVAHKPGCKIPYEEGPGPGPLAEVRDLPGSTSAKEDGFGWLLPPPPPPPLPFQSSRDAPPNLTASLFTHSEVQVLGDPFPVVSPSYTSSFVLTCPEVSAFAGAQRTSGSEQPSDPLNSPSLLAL
HSP90 inh – HSP90 inhibitors, primary screen, cell lysate, luminescence; Heat shock protein HSP 90 (rabbit reticulocyte lysate; luciferase refolding); Rabbit reticulocyte lysate, luciferase refolding luminescence, 3 h; inhibition, % at 5.6 µM; 0.91% of 290,000 active; AID 1789, 2009;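 active = inhibition above the screen-wide mean plus 3 SD, computed separately per campaign, cut at about 16% in these data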;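 note: 0% = DMSO wells and 100% = 60 µM geldanamycin wells; inhibitors lower the luminescence because luciferase stays unfolded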
An asterisk follows results filed as active; ? = inconclusive; · = not tested or not shown.

SMILES | Platelet DG rel | HSF1 inhib | HSF-1 act | MPTP block | dFosB activator | HSP90 inh
COc1cc(CNC[C@H]2O[C@@H](n3ccc(N)nc3=O)[C@H](O)[C@@H]2O)ccc1OCc1ccc(C)cc1 | · | · | · | -1.0 | · | ·
CCCn1nc(C(=O)Nc2cccc(S(=O)(=O)N(C)c3ccccc3)c2)c2ccccc2c1=O | · | · | · | 0.1 | -13.1 | ·
CC(=O)Nc1ccccc1OC(C)C(=O)N1CC(C)CC(C)C1 (stereo not drawn) | 5.3 | 55.5 | 113.6* | -0.8 | -0.1 | -1.2
Cn1cc([N+](=O)[O-])c(C(=O)Nc2cc(Oc3cccnc3)cc([N+](=O)[O-])c2)n1 | -2.7 | 113.6 | 141.6* | · | · | 1.2
Clc1ccc(SCc2cn3ccccc3n2)cc1 | -1.6 | 56.5 | 78.0* | -2.7 | -1.9 | 0.9
CCCc1ccc(-c2cc(C(=O)NCCc3ccc(S(N)(=O)=O)cc3)c3ccccc3n2)cc1 | 6.3 | 41.4 | 84.5* | -0.4 | 10.7 | 1.0
Cn1cc(C(=O)NC2CCCCC2)c(=O)c2cc(S(=O)(=O)N3CCOCC3)ccc21 | -12.9 | -13.2 | -6.5 | -1.6 | -18.7 | -2.1
CC(=O)Nc1ccc(N/C=C/C(=O)c2ccccc2)cc1 | 11.7 | 2.0 | 9.7 | 0.7 | 6.4 | -0.5
O=C1/C(=C/c2cccc(F)c2)Oc2cc(O)ccc21 | 11.2 | 26.3 | 45.0 | 8.7 | -2.8 | -3.1
Cc1ccccc1C1c2[nH]c3ccccc3c2C[C@H]2C(=O)N(C3CC3)CC(=O)N12 (stereo partly drawn) | 6.0 | -2.9 | -7.3 | -0.8 | 0.7 | -1.9
CCOC(=O)C1CCN(S(=O)(=O)c2ccc3c(c2)N(C(C)=O)CC(C)S3)CC1 (stereo not drawn) | 17.8 | 1.9 | 3.5 | 3.6 | -7.6 | 2.9
COc1ccc(C)cc1NC(=O)CN1C(=O)COc2ccc(S(=O)(=O)N3CCOCC3)cc21 | -6.9 | -17.3 | -11.6 | -1.2 | -3.7 | -4.8
CC(=Nc1ccc(Br)cc1)c1sc2ccccc2c1O | 16.3 | 42.1 | 59.8* | 2.5 | -1.1 | -1.6
COc1ccc2nc(C)cc(SCC(=O)N/N=C/c3ccc(O)c(O)c3)c2c1 | -2.4 | -1.1 | 2.2 | 1.2 | -4.6 | -4.4
Cc1ccc(C)c(OCCC(=O)OCC(=O)N2CCN(S(=O)(=O)c3ccc(Cl)cc3)CC2)c1 | -2.5 | ? | -0.8 | -4.0 | -7.9 | ·
Cc1ccc(C(C)C)c(OCCNC(=O)c2cncc(Br)c2)c1 | 0.2 | 1.5 | 0.1 | -0.8 | 0.6 | 0.2
O=C1CCC(=O)N1CNc1ccccn1 | 2.7 | -70.3* | -76.6 | -0.3 | 1.0 | -2.4
Oc1c(N=Nc2nn[nH]n2)ccc2ccccc12 | · | · | · | 4.8 | · | ·
CN(C(=O)c1cc(COc2ccc(F)cc2Cl)on1)C1CCCc2ccccc21 (stereo not drawn) | 6.5 | 5.3 | 21.1 | 3.9 | -17.9 | -1.2
O=C(CSc1c2c(nc3cc(Cl)ccc13)CCCC2)NCc1ccco1 | -7.1 | 48.1 | ? | 0.4 | -0.8 | -1.1
Cc1[nH]ncc1-c1ccccc1Cl | 28.6 | -6.9 | 10.5 | 2.2 | 3.5 | 4.3
Cc1ccc(C)c(N2C(=O)c3ccc(C(=O)Nc4ccccn4)cc3C2=O)c1 | · | · | · | -0.3 | · | ·
O=C(Nc1cccc(OC(F)(F)F)c1)C1Cc2c(-c3cccc(F)c3)ccnc2O1 (stereo not drawn) | · | · | · | 2.7 | · | ·
O=c1[nH]c2cc3c(cc2cc1CN(CCO)S(=O)(=O)c1ccccc1)OCCO3 | -2.2 | -5.7 | -16.1 | 0.6 | -9.1 | -0.3
O=C(O)c1ccc(N2C(=O)CC(N3CCN(c4cccc(C(F)(F)F)c4)CC3)C2=O)cc1 (stereo not drawn) | -0.5 | -56.0* | -64.6 | -1.1 | 3.5 | -2.1
SMILES | Platelet DG rel | HSF1 inhib | HSF-1 act | MPTP block | dFosB activator | HSP90 inh
C/C(CC(=O)Nc1ccc2c(c1)OCO2)=N\NC(=O)c1ccccc1N | 3.6 | 40.9 | 59.4* | 1.0 | -4.2 | -1.3
CC1(C)CC(=O)C=C(c2ccccc2-c2ccc(S(C)(=O)=O)cc2)C1=O | · | · | · | 0.8 | · | ·
CCOC(=O)c1c(NC(=O)CSc2nc3cc(Cl)ccc3c(=O)n2Cc2ccco2)sc(C(=O)N(C)C)c1C | -1.2 | 117.0 | 145.5* | 5.0 | -4.4 | 0.5
CCOc1ccc(S(=O)(=O)NCc2cccs2)cc1 | 3.6 | -2.5 | -14.6 | -1.4 | -11.8 | 1.0
Cc1ccc(NC(=O)CSc2nnc(CSc3nc(C)cc(C)n3)n2Cc2ccco2)c(C)c1 | 1.1 | 2.5 | 9.7 | 1.3 | -14.5 | 1.2
O=C(NCC(=O)N(c1cccc(F)c1)C(C(=O)NC1CCCC1)c1ccncc1)c1ccco1 (stereo not drawn) | -3.5 | 39.9 | 54.3* | -0.3 | -14.1 | 8.1
COc1cccc(C(=O)c2c(C)c(CCC#N)n3ccccc23)c1OC | -3.7 | 120.0 | 180.3* | 0.3 | -3.5 | -0.9
COc1cc(F)ccc1-c1csc(C(O)c2ccc(F)c(F)c2)n1 (stereo not drawn) | · | · | · | 1.6 | · | ·
COc1cccc(C(=O)/C=C/Nc2cccc(O)c2)c1 | 67.6* | 3.3 | -12.4 | 0.5 | -13.4 | 2.8
COc1cccc(C(=O)COC(=O)C(C)N2C(=O)C3C4C=CC(C4)C3C2=O)c1 (stereo not drawn) | -12.8 | 16.7 | 57.2* | -1.7 | -0.7 | 3.1
CCOc1cc(C2NN=C(c3ccccc3)S2)ccc1OCc1ccc(F)cc1 (stereo not drawn) | 9.4 | 29.5 | 56.4* | 1.2 | -21.0 | -1.1
Clc1ccccc1OCCCOc1cccc2cccnc12 | -3.2 | 120.8 | 106.5* | -0.2 | -3.9 | 1.8
CCC(CC)c1nnc(NC(=O)c2ccc3ccccc3n2)s1 | -2.0 | 14.4 | 52.9* | 0.7 | -21.8 | 0.7
CCOc1ccc(S(=O)(=O)NCCC(=O)N2CCCN(C)CC2)cc1 | 50.6* | 4.2 | 12.4 | -1.5 | -1.5 | 0.6
Cn1cc(S(=O)(=O)N2CCCC2)cc1C(=O)N1CCN(c2cccc(Cl)c2)CC1 | 59.5* | 10.3 | 7.4 | -0.5 | -8.3 | 0.2
CCOC(=O)C(C(=O)OCC)C(Nc1ccc(Br)cc1)c1ccccc1 (stereo not drawn) | 0.3 | 226.7 | 300.8* | 2.4 | -14.1 | -2.7
C/C(CC(=O)Nc1cccc(Cl)c1Cl)=N\NC(=O)c1ccccc1N | 8.5 | 25.4 | 55.4* | 3.3 | -1.2 | 1.5
COc1ccccc1C1c2[nH]c3ccccc3c2C[C@H]2C(=O)N(C3CCN(Cc4ccccc4)CC3)CC(=O)N12 (stereo partly drawn) | -5.4 | -1.0 | 17.7 | 0.3 | 37.9* | 2.6
CCC1CCC(NC(=O)Nc2cccc(OC)c2)CC1 (stereo not drawn) | -2.6 | 25.2 | 62.4* | 48.7 | 1.1 | 1.8
O=C(/C=C/c1ccc(-c2ccccc2)o1)c1ccccc1 | 3.4 | 41.6 | 72.1* | 2.7 | -22.0 | 7.6
Cc1cccc(C)c1NC(=O)Cn1c(=O)c2cccn2c2ccccc21 | -1.6 | -0.9 | 8.1 | 0.0 | 29.1* | -1.2
O=C(NC(=S)Nc1ccc(N2CCOCC2)cc1)c1cncc(Br)c1 | 11.4 | -13.9 | -24.1 | 1.0 | -3.5 | 13.5
Cc1csc(N/N=C/c2ccc([N+](=O)[O-])cc2)n1 | -2.9 | -5.5 | -10.6 | 1.7 | -2.5 | 3.5
CCc1cccc(CC)c1NC(=O)COC(=O)CC1c2ccccc2CCN1S(=O)(=O)c1ccc(F)cc1 (stereo not drawn) | 8.9 | 31.3 | 61.8* | 0.9 | -7.1 | 1.8
